Source: the supplement of paper PMC10127200
Counter-ions that a name gives are not always drawn.

How the values were obtained:
Experiment in all cases: Euclidean distance of Cell Painting phenotypic profile (signed KS, 77 features) to DMSO centroid (dimensionless distance); 5 or 10 uM (library dependent); higher = stronger phenotypic change vs DMSO (phenoactivity)
Details in all cases: 48 h
786-O = tested on: 786-O
Outline: (§1)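 Stained cells were imaged confocally at 20X with 9 fields per well, after 48 h of exposure to library compounds at 10 or 5 uM (set by library; 0.1% DMSO final). The cells were five cancer lines and a healthy fibroblast line. From the images, Harmony extracted 77 features, each expressed as a signed Kolmogorov-Smirnov statistic relative to same-plate vehicle wells. Phenoactivity is measured as Euclidean distance to the median vehicle profile, using plate-position-corrected, correlation-weighted profiles averaged across replicates at the top dose.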

A549 = tested on: A549
Outline: as §1

DU145 = tested on: DU145
Outline: as §1

FB = tested on: FB
Outline: as §1

HEPG2 = tested on: HEPG2
Outline: as §1

OVCAR4 = tested on: OVCAR4
Outline: as §1

Structure (SMILES) | Euclidean distance (786-O) | Euclidean distance (A549) | Euclidean distance (DU145) | Euclidean distance (FB) | Euclidean distance (HEPG2) | Euclidean distance (OVCAR4)
NCc1ccccc1CC(=O)N[C@@H]1C(=O)N2C(C(=O)O)=C(CSc3nnnn3CC(=O)O)CS[C@H]12 [Ceforanide] | 0.783 | 0.791 | 1.07 | 1.16 | 0.834 | 1.64
O=C(C[S+]([O-])Cc1ccco1)NC/C=C\COc1cc(CN2CCCCC2)ccn1 (configuration not stated) [Lafutidine] | 0.976 | 1.04 | 1.52 | 1.4 | 2.06 | 1.4
CC(C)(C)NCC(O)c1ccc(O)c(CO)c1 (configuration not stated) [Salbutamol Sulfate] | 1.57 | 0.928 | 1.27 | 0.735 | 1.31 | 1.78
CC(=O)NS(=O)(=O)c1ccc(N)cc1 [Sulfacetamide Sodium] | 1.12 | 0.648 | 1.22 | 0.694 | 0.673 | 1.05
CCC[C@H](N[C@@H](C)C(=O)N1[C@H](C(=O)O)C[C@@H]2CCCC[C@@H]21)C(=O)OCC [Perindopril Erbumine] | 1.37 | 0.943 | 1.24 | 0.906 | 1.41 | 0.854
Oc1cccc(O)c1 [Resorcinol] | 1.3 | 1.19 | 0.938 | 1.24 | 1.33 | 1.05
NCCCC[C@H](N[C@@H](CCc1ccccc1)C(=O)O)C(=O)N1CCC[C@H]1C(=O)O [Lisinopril dihydrate] | 1.2 | 0.621 | 0.821 | 0.86 | 0.746 | 1.51
O=C(NCCN1CCOCC1)Nc1nc2ccc(Sc3nnc4ccc(-c5ccc(F)cc5)nn34)cc2s1 | 1.21 | 1.01 | 1.2 | 1.23 | 0.646 | 1.15
CC[C@H]1OC(=O)[C@H](C)[C@@H](O[C@H]2C[C@@](C)(OC)[C@@H](O)[C@H](C)O2)[C@H](C)[C@@H](O[C@@H]2O[C@H](C)C[C@H](N(C)C)[C@H]2O)[C@](C)(O)C[C@@H](C)[C@@H]2N[C@@H](COCCOC)O[C@H]([C@H]2C)[C@]1(C)O [Dirithromycin] | 0.963 | 1.37 | 0.758 | 1.06 | 1.27 | 1.41
CC(C)(C)NC(=O)[C@H]1CC[C@H]2[C@@H]3CC[C@H]4NC(=O)C=C[C@]4(C)[C@H]3CC[C@]12C [Finasteride] | 1.26 | 0.717 | 0.682 | 0.871 | 0.391 | 1.18
Cc1cc(C(C)(C)C)c(O)c(C)c1CC1=NCCN1 [Oxymetazoline HCl] | 1.3 | 0.82 | 0.75 | 1.1 | 1.88 | 0.83
CCOc1cc(N)c(Cl)cc1C(=O)NCC1CN(Cc2ccc(F)cc2)CCO1 (configuration not stated) [Mosapride] | 1.2 | 0.542 | 0.858 | 1.33 | 0.651 | 1.09
O=C1CC[C@H](N2Cc3c(OCc4ccc(CN5CCOCC5)cc4)cccc3C2=O)C(=O)N1 [Iberdomide(CC220)] | 1.05 | 1.02 | 0.711 | 1.32 | 1.24 | 0.967
O=C1c2c(O)ccc(O)c2C(=O)c2c(NCCNCCO)ccc(NCCNCCO)c21 [Mitoxantrone HCl] | 4.89 | 4.24 | 3.24 | 4.31 | 4.05 | 6.27
CC(=O)OCC[N+](C)(C)C [Acetylcholine iodide] | 0.893 | 0.442 | 0.869 | 0.877 | 0.594 | 1.19
CCOCC(O)COc1ccc(NC(=O)CC[S+](C)C)cc1 (configuration not stated) [Suplatast Tosylate] | 1.48 | 1.01 | 1.47 | 1.14 | 0.648 | 1.13
CC(C)(O)[C@H]1CC[C@@](C)([C@H]2[C@@H](O)C[C@@]3(C)[C@@H]4C[C@H](O[C@@H]5O[C@H](CO)[C@@H](O)[C@H](O)[C@H]5O)[C@H]5C(C)(C)[C@@H](O[C@@H]6OC[C@@H](O)[C@H](O)[C@H]6O)CC[C@@]56C[C@@]46CC[C@]23C)O1 [Astragaloside A] | 4.07 | 3.46 | 3.2 | 2.61 | 2.19 | 3.11
CN(C)CCCOc1nn(Cc2ccccc2)c2ccccc12 [Benzydamine HCl] | 1.26 | 0.962 | 1.75 | 1.24 | 0.87 | 1.33
CO[C@@H]1[C@@H](O[C@@H]2O[C@H](C)[C@@H](O[C@H]3C[C@@](C)(O)[C@@H](OC(=O)CC(C)C)[C@H](C)O3)[C@H](N(C)C)[C@H]2O)[C@@H](CC=O)C[C@@H](C)[C@@H](O)/C=C/C=C/C[C@@H](C)OC(=O)C[C@H]1O [Kitasamycin] | 0.871 | 1.1 | 1.49 | 0.973 | 0.78 | 0.761
COCCCOc1ccnc(C[S+]([O-])c2nc3ccccc3[nH]2)c1C (configuration not stated) [Rebeprazole sodium] | 0.719 | 0.641 | 0.763 | 1.22 | 1.54 | 0.777
CO[C@H]1/C=C/O[C@@]2(C)Oc3c(C)c(O)c4c(c3C2=O)C2=NC3(CCN(CC(C)C)CC3)NC2=C(NC(=O)/C(C)=C\C=C\[C@H](C)[C@H](O)[C@@H](C)[C@@H](O)[C@@H](C)[C@H](OC(C)=O)[C@@H]1C)C4=O [Rifabutin] | 1.26 | 0.759 | 1.51 | 1.08 | 2.11 | 1.35
CC(=O)Nc1cccc(-n2c(=O)n(C3CC3)c(=O)c3c(Nc4ccc(I)cc4F)n(C)c(=O)c(C)c32)c1 | 3.52 | 3.28 | 3.33 | 3.79 | 1.56 | 1.94
